Screening data from PubChem.
Cav3 T inh = Cav3.2 calcium influx blockers – cell-based, Fluo-4 calcium fluorescence, FDSS, MLSMR library, primary screen; Voltage-dependent T-type calcium channel subunit alpha-1H (Homo sapiens), O95180; Cav3.2-expressing cells; stronger effect = lower value; B-score at 10 µM; 100,000 compounds, 4% hits; AID 449739, 2010;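 active = single-dose well whose peak fluorescence ratio is a statistical outlier from its plate by either plate-standardised score or position-corrected B-score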
sEH inh = soluble epoxide hydrolase inhibitors, primary screen, biochemical, human sEH; inhibition, % at 2 µM; 91,000 compounds, 0.34% hits; Bifunctional epoxide hydrolase 2 (Homo sapiens), P34913; recombinant human sEH enzymatic activity assay; in the data active = inhibition above about 80%
Target sequence (P34913 whole entry, looked up): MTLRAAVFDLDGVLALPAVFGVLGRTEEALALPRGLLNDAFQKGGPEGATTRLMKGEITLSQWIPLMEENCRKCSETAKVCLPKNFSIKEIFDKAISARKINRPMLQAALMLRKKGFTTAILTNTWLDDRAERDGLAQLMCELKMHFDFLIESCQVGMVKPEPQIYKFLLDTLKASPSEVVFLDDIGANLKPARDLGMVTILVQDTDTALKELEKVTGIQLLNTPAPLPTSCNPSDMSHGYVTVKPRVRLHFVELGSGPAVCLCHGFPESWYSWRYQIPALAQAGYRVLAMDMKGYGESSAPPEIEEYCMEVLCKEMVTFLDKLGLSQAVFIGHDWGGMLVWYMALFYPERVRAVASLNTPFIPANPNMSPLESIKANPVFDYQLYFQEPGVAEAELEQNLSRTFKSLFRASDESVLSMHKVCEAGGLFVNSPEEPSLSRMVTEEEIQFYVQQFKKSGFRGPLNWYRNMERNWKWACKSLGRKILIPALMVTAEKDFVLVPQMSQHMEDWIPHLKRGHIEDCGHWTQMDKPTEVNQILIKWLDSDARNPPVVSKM
IL1B cytotox = cytotoxicity in IL-1B stimulated HUVEC, primary screen, cytotoxicity control for IL-1B NFkB translocation project, imaging, Hoechst nuclear count, IL-1B stimulus; 94,000 compounds, 0.41% hits; HUVEC cell count loss; cell count reduction, % at 2 µM;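 active = cell count reduction more than 3 SD above the screen-wide mean, cut at about 70% in these data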
sEH activator = soluble epoxide hydrolase activators, primary screen, biochemical, human sEH | activation, % at 2 µM | 91,000 compounds, 0.04% hits | Bifunctional epoxide hydrolase 2 (Homo sapiens), P34913 | AID 717, 2007 | purified human sEH enzymatic activity, activator screen; in the data active = activation above about 37%
IL1B NFkB pot = enhancers of NFkB p65 translocation in HUVEC – imaging, IL-1B stimulus, high-content imaging, primary screen. HUVEC IL-1B NFkB p65 nuclear translocation imaging. activation, % at 2 µM. 94,000 compounds, 0.3% hits. AID 819, 2007;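 active = activation above 40%, about the mean plus 3 SD, also judged a hit on visual image review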;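 note: percent activation is computed from the nuclear over cytoplasmic p65 intensity ratio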
IL1B NFkB inh = inhibitors of IL-1B driven NFkB p65 nuclear import, primary screen, imaging, HUVEC, IL-1B stimulus, high-content imaging | HUVEC IL-1B NFkB p65 nuclear translocation imaging | inhibition, % at 2 µM | 94,000 compounds, 0.43% hits;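 active = inhibition above about 30% together with a positive call from visual inspection of the well image, limit read from the data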;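 note: nuclear over cytoplasmic p65 intensity ratio measured by imaging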
Hits are given with their value; . = inactive; / = not tested or not shown. An excerpt weighted towards active compounds, which were near 4.6% of everything screened.

SMILES | Cav3 T inh | sEH inh | IL1B cytotox | sEH activator | IL1B NFkB pot | IL1B NFkB inh
Fc1ccc(NC(=S)Nc2ccc(F)c(Cl)c2)cc1Cl | -4.1 | . | . | . | . | .
Clc1ccc(CN(CC2CCCO2)C(c2cccs2)c2nnnn2C2CCCC2)cc1 (centres undefined) | -8.1 | . | . | . | . | .
CCN(CCCNC(=O)C1CCC(=O)N1Cc1ccc(C)cc1)c1cccc(C)c1 (centres undefined) | -3.4 | . | . | . | . | .
CCN(CC)CCCN1C(=O)C(O)=C(C(=O)c2cccs2)C1c1ccccn1 (centres undefined) | . | . | . | . | . | .
O=C(CSc1nc(-c2ccccc2)cs1)NCc1ccco1 | . | . | . | . | . | 50
CN(C)S(=O)(=O)c1ccc(N2CCCC2)c(C(=O)Nc2ccc(N3CCOCC3)cc2)c1 | . | . | . | . | . | .
CCOc1cc(OCC)cc(C(=O)Nc2cccnc2)c1 | . | / | / | / | / | /
NC(=O)c1ccccc1N/C=C/C(=O)c1ccccc1 | . | . | . | . | . | .
COc1ccccc1N1CCN(C(=O)CC2NC3CCCCC3NC2=O)CC1 (centres undefined) | / | . | . | . | . | .
Clc1ccc(OCCCNCc2ccccc2)c(Br)c1 | . | . | . | . | . | 40
COc1ccc(C(=O)N(Cc2nc(-c3ccc(C)cc3)no2)C2CCCCC2)cc1OC | -4 | / | . | / | . | .
Cc1cc(C(=O)CN2C(=O)NC3(CCCc4ccccc43)C2=O)c(C)n1Cc1ccccc1 (centres undefined) | -4.4 | . | . | . | . | .
O=C(CCN1CCCCC1c1cccnc1)NCc1ccccc1 (centres undefined) | . | . | . | . | . | .
CCN(CC)C(=O)C1CCCN(Cc2ccc(F)c(F)c2)C1 (centres undefined) | . | / | / | / | / | /
O=C(N1CCN(c2cccc(Cl)c2)CC1)C1(S(=O)(=O)c2ccc(Cl)cc2)CC1 | -4.7 | . | . | . | . | .
O=C(O)c1ccc2[nH]c3c(c2c1)CSCC3 | . | . | . | . | . | .
CCc1cc2c(=O)n(Cc3ccco3)c(SCc3c(C)noc3C)nc2s1 | . | / | . | / | . | .
O=C(CSc1nnc(Cc2ccccc2)n1Cc1ccco1)NC12CC3CC(CC(C3)C1)C2 | -3.2 | . | . | . | . | .
Cc1ccc(Cl)cc1N1CCN(C(=O)C2(S(=O)(=O)c3ccc(Cl)cc3)CC2)CC1 | -6.1 | . | . | . | . | .
COc1ccc(N2C(=O)CC(N3CCN(c4nc5ccccc5s4)CC3)C2=O)cc1 (centres undefined) | . | . | . | . | . | .
CCOC(=O)Cc1c(C)nc(-c2ccccc2)[nH]c1=O | . | . | . | . | . | .
CCOc1ccc(NC(=O)C2CCCN(S(=O)(=O)c3cccc4nsnc34)C2)cc1 (centres undefined) | . | . | . | . | . | .
COc1ccc(OC)c(S(=O)(=O)N2CCC(C(=O)Nc3ccc(C)c(C)c3)CC2)c1 | -7.2 | . | . | . | . | .
COc1cc2c(cc1OC)C(c1cc3cc4c(cc3[nH]c1=O)OCO4)N(C(=O)C1CC1)CC2 (centres undefined) | . | . | . | . | . | .
CCCCn1c(=NC(=O)c2cccnc2)c(C(=O)OCC)cc2c(=O)n3ccccc3nc21 | . | . | . | . | . | .
SMILES | Cav3 T inh | sEH inh | IL1B cytotox | sEH activator | IL1B NFkB pot | IL1B NFkB inh
CCCCc1cc(=O)oc2cc(OCC(=O)N(CC)CC)ccc12 | . | . | . | . | . | .
CC1(c2cc([N+](=O)[O-])cc([N+](=O)[O-])c2)CC(C)(C)N(C(=O)c2ccccc2)c2ccccc21 (centres undefined) | . | . | . | . | . | .
Cc1occc1-c1nnc(SCC(N)=O)n1Cc1ccccc1 | . | . | . | . | . | .
COC(=O)C1=C(C)N=C2SC(C)C(=O)N2C1c1cccc(F)c1 (centres undefined) | -4.64 | . | . | . | . | .
O=C(O)C1CCCN1c1ncnc2c1oc1ccccc12 (centres undefined) | . | . | . | . | . | .
CCCn1nc2cc(C(=O)NCc3ccc(OC)cc3)ccc2c1OCC | . | . | . | . | . | .
CC1(C)Cc2ccccc2-c2c1c(=O)n(Cc1ccccc1)c1nnnn21 | . | . | . | . | . | .
CCN(CCCNC(=O)CCc1nc(-c2ccc(C)cc2)no1)c1cccc(C)c1 | -8.1 | . | . | . | . | .
O=C(CSc1nnc(-c2ccccc2Cl)o1)N1CCCCC1 | -4.2 | / | / | / | / | /
CCO[C@@H]1OC(C(=O)NC2CC2)=C[C@H](C(C)(C)C)[C@H]1CCCO | . | / | / | / | / | /
CC(C)(C)c1ccc(C(O)CCCN2CCC(C(O)(c3ccccc3)c3ccccc3)CC2)cc1 (centres undefined) | -4.77 | / | / | / | / | /
COc1ccccc1OCCCn1cc(C#N)c2ccccc21 | -4.5 | . | . | . | . | .
O=C(NCCC1=CCCCC1)C(c1ccccc1)c1ccccc1 | . | . | . | . | . | .
CCn1nc(C)c(/C=N/NC(=O)c2ccc3c(c2)c(C)c(C)n3Cc2ccccc2)c1C | -6.2 | . | . | . | . | .
Cc1ccc2nc(SCc3ccc([N+](=O)[O-])cc3)[nH]c2c1 | -5.8 | . | . | . | . | .
CCCCCCNc1nc(NCc2ccco2)nc(OCC)n1 | -7.2 | . | . | . | . | .
CCC(C)N1C(=O)/C(=C/c2c(NCCCOC(C)C)nc3c(C)cccn3c2=O)SC1=S (centres undefined) | -5.1 | . | . | . | . | .
CCCN(CCC)C(=O)CC(c1ccccc1)c1ccc(C)cc1O (centres undefined) | -5.71 | . | . | . | . | .
CCOC(=O)c1sc2cc([N+](=O)[O-])cc(SCC(=O)OC)c2c1N | . | . | . | . | 51 | .
Cc1nc(NC(C)C)c2oc3ccccc3c2n1 | . | . | . | . | . | .
CC(C)CC(=O)O/N=C1\C(=O)N(Cc2ccc(Cl)cc2)c2ccc([N+](=O)[O-])cc21 | . | . | 92 | . | 47 | .
Cn1c(=O)c(C(=O)CSc2nnc(Nc3ccccc3)s2)c(N)n(Cc2ccccc2)c1=O | . | . | . | . | . | .
CN(C)c1ccnc(-n2cccc2/C=N/OCc2ccc(F)cc2Cl)c1C#N | -5.4 | . | / | . | / | /
CCCOc1cccc(C(=O)Nc2cccnc2)c1 | . | . | . | . | 40 | .
